The source made the active and inactive calls.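 The calls were made as follows: active = IC50 below 10 µM at human M5 in a calcium flux test, acting as a negative modulator; inactive = the rest.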

Sequence of Muscarinic acetylcholine receptor M5 (Homo sapiens) (P08912 whole entry, looked up): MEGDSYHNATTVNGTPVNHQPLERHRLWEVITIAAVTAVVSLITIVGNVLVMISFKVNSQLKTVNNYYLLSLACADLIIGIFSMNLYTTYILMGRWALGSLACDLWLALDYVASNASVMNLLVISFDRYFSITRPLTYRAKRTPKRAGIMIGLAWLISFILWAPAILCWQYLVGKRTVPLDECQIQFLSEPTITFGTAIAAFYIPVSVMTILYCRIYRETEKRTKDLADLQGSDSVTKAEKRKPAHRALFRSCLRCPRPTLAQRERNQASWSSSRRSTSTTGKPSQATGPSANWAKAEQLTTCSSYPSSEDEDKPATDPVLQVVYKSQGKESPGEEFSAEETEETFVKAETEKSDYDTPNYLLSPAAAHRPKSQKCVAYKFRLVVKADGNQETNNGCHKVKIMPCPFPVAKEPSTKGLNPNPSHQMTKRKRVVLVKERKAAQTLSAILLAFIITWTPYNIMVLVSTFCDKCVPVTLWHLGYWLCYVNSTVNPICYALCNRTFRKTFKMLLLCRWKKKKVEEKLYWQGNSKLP

This assay concerns the target Muscarinic acetylcholine receptor M5 (Homo sapiens) (UniProt P08912). The assay is described as follows: M5 muscarinic receptor negative allosteric modulators, cell-based, single concentration, human M5 (AID 743025). The note with it: CHO-K1 hM5, ACh EC80 calcium flux, Fluo-4; at 10 µM; hits give low values. (In general: Calcium assays in cells follow changes in intracellular calcium, usually with a dye or a luminescent sensor.)
As for `O=C(c1ccc(OCc2ccccc2)cc1)N1CCN2C(=O)c3ccccc3C12c1ccccc1` (stereo not given), the activity remaining is 75.1% (inactive). The figure for `Cc1ccc(C(=O)N2CCN3C(=O)c4ccccc4C23c2ccccc2)cc1` (stereo not given) is 70.2% (inactive); for `CCCCCC(=O)N1CCN2C(=O)c3ccccc3C12c1ccccc1` (stereo not given) it is 75.3% (inactive); for `O=C(c1cc(F)cc(F)c1)N1CCN2C(=O)c3ccccc3C12c1ccc(Cl)cc1` (stereo not given) it is 3.53% (active). On to `C[C@H]1CN(Cc2ccccc2)[C@]2(c3ccc(Cl)cc3)c3ccccc3C(=O)N12`, for which the activity remaining is 73.1% (inactive). The figure for `O=C(c1cccnc1)N1CCN2C(=O)c3ccccc3C12c1ccccc1` (stereo not given) is 74.8% (inactive); for `O=C(c1ccccn1)N1CCN2C(=O)c3ncccc3C12c1ccccc1` (stereo not given) it is 73.7% (inactive); for `O=C(c1ccc(OC(F)(F)F)cc1)N1CCN2C(=O)c3ccccc3C12c1ccccc1` (stereo not given) it is 1.8% (active).

Consider `Cc1ccc(C(=O)N2CCN3C(=O)c4ccccc4C23c2ccc(C)cc2)cc1` (stereo not given), for which the activity remaining was 49.1% (active).

As to `Cc1ccc(C23c4ccccc4C(=O)N2CCN3C(=O)c2ccccc2)cc1` (stereo not given), the activity remaining was 53.2% (active). The figure for `Cc1ccc(C23c4ccccc4C(=O)N2CCN3C(=O)c2ccc(F)c(F)c2)cc1` (stereo not given) is 0.51% (active); for `COc1ccc(C23c4ccccc4C(=O)N2CCN3C(=O)c2ccc(F)cc2)cc1` (stereo not given) it is 62.4% (inactive); for `O=C(c1cc(F)cc(F)c1)N1CCN2C(=O)c3ncccc3C12c1ccccc1` (stereo not given) it is 75.2% (inactive). The figure for `O=C(Nc1ccc(F)cc1)N1CCN2C(=O)c3ccccc3C12c1ccccc1` (stereo not given) is 84.3% (inactive); for `COc1ccc(C(=O)N2CCN3C(=O)c4ccccc4C23c2ccccc2)cc1` (stereo not given) it is 77.7% (inactive).
